HT1080 IDH1KD tx – toxicity to HT-1080 IDH1 knockdown cells (counter line). Potency, µM (doses to about 46.1 µM), hits mostly cytotoxic. 2% of 360,000 active. AID 686971. HT-1080 IDH1 knockdown viability, ATP luminescence, 48 h
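In this qHTS, HT-1080 cells depleted of IDH1 are exposed for 48 h at 37 °C to compound titrations. Toxicity is scored from CellTiter-Glo luminescence, with DMSO as full viability and medium alone as none.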
DT40 TDP1 CPT – growth inhibition of DT40 Tdp1-/-;hTDP1 cells with camptothecin (screen for TDP1 inhibitors). chicken DT40 Tdp1-/-;hTDP1 cells + 20 nM CPT, ATP luminescence, 48 h. Potency, µM (series often up to 46.2 µM), actives largely listed as inhibitors. 12% of 420,000 active; also: nearly all actives have a fitted effect of over 55% in size
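Cell growth measured by CellTiter-Glo luminescence after a minimum 48 h, 37 C compound exposure with 20 nM CPT in Tdp1-knockout DT40 cells stably expressing hTDP1, seeded 400/well; qHTS titration format.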
IL-1B inflam inh – inhibitors of inflammasome signaling (IL-1 beta secretion); THP-1 LPS/ATP IL-1B secretion, AlphaLISA, 16 h; active compounds read low; activity change, % at 57.5 µM; 4.7% of 360,000 active; AID 743279; in the data active = activity change below about -50%; inconclusive = mostly about -30% to -49%
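Secreted IL-1B measured by AlphaLISA bead assay after 16 h compound exposure of THP-1 cells; compounds (final up to 57.5 uM) added 1 h before LPS (250 ng/mL) and ATP (1.25 mM) stimulation; lower signal means less secretion.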
TDP1 cell noCPT – qHTS for Inhibitors of human tyrosyl-DNA phosphodiesterase 1 (TDP1): qHTS in cells in absence of CPT | DT40 Tdp1-/- hTDP1 cells, no CPT, ATP luminescence, 48 h | 15% of 420,000 active | AID 686978, 2013 | Potency, µM (highest dose often 46.2 µM), most hits filed as inhibitors; also: nearly all actives have a fitted effect of over 55% in size
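A cellular qHTS used chicken DT40 cells lacking endogenous Tdp1 but carrying stably transfected human TDP1. Compounds were applied without camptothecin, and cell growth kinetics were judged by ATP-dependent luminescence after ≥48 hr.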
HT1080NT lethal – kills 2HG-producing HT-1080-NT fibrosarcoma cells | Potency, µM (doses to about 46.1 µM), most hits filed as cytotoxic | 1.6% of 360,000 active | HT-1080-NT fibrosarcoma viability, CellTiter-Glo ATP luminescence, 48 h;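 also: NT is the 2HG producing partner of a matched IDH1 knockdown line; nearly all actives have a fitted effect of over 55% in size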
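Viability by CellTiter-Glo luminescence after 48 h compound exposure at 37C of HT-1080-NT cells (750/well, RPMI, 5% FBS). % activity scaled between DMSO wells and medium-only wells, then curve-fitted and categorized by curve class.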
Hits are given with their value; 0 = inactive; ? = inconclusive; - = no result given. Sampled rows, rich in hits. Any-hit rate of the full collection: about 19%. Unless noted, calls follow the shape of the dose curve; as a rule, active = well fitted curve in the direction sought with a large enough effect; inconclusive = small, poorly fitted or top-dose-only effect, or another doubt; inactive = no such curve, though single readings can be large; an effect the other way counts as inactive or inconclusive.

SMILES	HT1080 IDH1KD tx	DT40 TDP1 CPT	IL-1B inflam inh	TDP1 cell noCPT	HT1080NT lethal
CCC1=Nc2cc(C(=O)NCC3CCCO3)ccc2Sc2ccc(Cl)cc21 (configuration not stated)	16.4µM	3.66µM	0	4.11µM	?
C=CC[C@@H](CC(=O)OC(C)(C)C)C(=O)OC[C@@H]1CCCN1C(=O)[C@H](CC=C)CC(=O)NCCO	0	0	0	0	0
CC1(CC(=O)N/N=C/c2cc3c(cc2Br)OCO3)OCCO1	0	0	?	0	0
C(=C\c1ccnc2ccccc12)/c1ccccc1	-	?	-	13µM	-
Oc1c(CN2CCCC(C(F)(F)F)C2)cc(Cl)c2ccccc12 (configuration not stated)	?	18µM	0	?	?
CCOc1ccc(S(=O)(=O)NCc2ccncc2)cc1NC(=O)c1ccccc1	23µM	3.7µM	0	1.2µM	3.7µM
CC(=O)Nc1ccc(-c2csc(NC(=O)C3CCN(S(=O)(=O)c4cccs4)CC3)n2)cc1	?	16µM	0	8.2µM	0
COCCN=c1scc(-c2cccs2)n1/N=C(\C)c1ccco1	0	?	?	?	0
Oc1ccc(-c2nnc(Nc3cccc(O)c3)c3ccccc23)cc1	0	0	0	0	0
COc1ccc(CNc2ncnc3ccc(-c4ccc5c(c4)OCO5)cc23)c(OC)c1	-	?	-	0	-
CCOc1ccc(N2CC(c3nc4ccccc4n3CCOc3ccccc3OC)CC2=O)cc1 (configuration not stated)	-	?	-	23µM	-
CCOC(=O)C1C(=O)C=C(c2ccc([N+](=O)[O-])cc2)CC1c1ccccc1 (configuration not stated)	0	0	0	0	0
CC(CCc1ccccc1)NC(=O)CCC1CCCC1 (configuration not stated)	0	0	0	0	0
CCOC(=O)Cn1c(C2CC(=O)N(c3ccc(C)cc3)C2)nc2ccccc21 (configuration not stated)	-	0	-	0	-
CCCOc1ccc(C(=O)NNC(=O)CCNC(=O)c2ccco2)cc1OC	0	0	0	0	0
Cc1ccc(Cn2c(Sc3nnc(C)s3)nc3c2c(=O)[nH]c(=O)n3C)cc1	0	?	0	23.1µM	0
CCN(CC)C(=O)[C@H]1C[C@H](CC(=O)NCc2ccco2)C(=O)N2CCc3c([nH]c4ccc(Cl)cc34)[C@]12C	0	16µM	0	16µM	0
Cc1cc(F)ccc1-c1cc(C(=O)NCc2ccco2)[nH]n1	0	0	?	0	0
O=C(CSc1nc(-c2ccc(Cl)cc2)cs1)Nc1cccc([N+](=O)[O-])c1	?	?	0	16.4µM	16.4µM
O=C1Cc2cc(NS(=O)(=O)c3cc(F)ccc3F)cc3c2N1CCC3	0	?	0	?	0
FC(F)(F)c1cccc(NC(=S)NCc2ccccn2)c1	0	0	0	0	0
CCOc1nc2cccc(C(=O)OC(C)OC(=O)OC3CCCCC3)c2n1Cc1ccc(-c2ccccc2-c2nn[nH]n2)cc1 (configuration not stated)	-	?	-	23.1µM	-
NC(=O)COc1ccccc1	0	0	0	0	0
CCc1cccc(NC(=O)C(Cc2ccccc2)NS(=O)(=O)c2cccs2)c1 (configuration not stated)	-	?	-	18.4µM	-
O=C(C1CCCN(S(=O)(=O)Cc2ccccc2)C1)N1CCC(Cc2ccccc2)CC1 (configuration not stated)	0	16µM	0	10µM	0
SMILES	HT1080 IDH1KD tx	DT40 TDP1 CPT	IL-1B inflam inh	TDP1 cell noCPT	HT1080NT lethal
Clc1ccc(Nc2c(-c3ccccc3Cl)nc3ccc(Cl)cn23)cc1	-	?	-	26µM	-
CC(C)Oc1cccc(NC(=O)c2cnccc2C(F)(F)F)c1	0	0	0	0	0
CC(=O)N/C(=C/c1ccc2c(c1)OCO2)C(=O)NCCO	0	0	0	0	0
CC(=O)SC1CC(=O)N(c2ccc(C(C)(C)C)cc2)C1=O (configuration not stated)	?	3.3µM	0	8.2µM	0
CCc1ccc(OCC(=O)N2CCN=C2c2ccccc2)cc1	0	0	0	0	0
CC(C)(C)C(=O)O/N=C(\N)c1ccc(Oc2cc(Cl)cc(Cl)c2)c([N+](=O)[O-])c1	0	?	-60.7	?	0
CCOC(=O)c1ccc(S(=O)(=O)N2CCN(CC(=O)NC(=O)NC3CCCCC3)CC2)cc1	0	0	-52	0	0
Cc1c(OCc2ccccc2)cccc1OCc1ccccc1	0	0	0	0	?
CCOC(=O)[C@]12CCC=C1N(Cc1ccco1)C(=O)[C@H](CC(=O)NCc1ccc(C)o1)C2	0	0	0	0	0
CS(=O)(=O)Nc1cccc(NC(=O)c2cccc3c(-c4ccc(F)c(F)c4)coc23)c1	?	15µM	?	?	?
Nc1nc(SCC(=O)c2cc3ccccc3o2)n[nH]1	0	0	0	0	0
C[C@H]([C@H](O)c1ccccc1)N(C)C(=O)CN	0	0	0	0	0
N#Cc1ccc(NC(=O)COc2ccccc2C(=O)Nc2ccccc2)cc1	-	11µM	-	?	-
CCCCn1c(C2CC(=O)N(c3ccc(OCC)cc3)C2)nc2ccccc21 (configuration not stated)	-	21µM	-	?	-
O=C(COc1ccccc1Cl)Nc1cnn(Cc2ccccc2)c1	0	0	0	?	0
CCC(=O)O/N=C(\N)c1ccc(Oc2cc(C)c(Cl)c(C)c2)c([N+](=O)[O-])c1	0	0	0	?	0
O=C(O)c1ccc(N2CCCCS2(=O)=O)cc1	0	0	0	0	0
CC(=O)N1c2ccc(S(=O)(=O)N3CCC(C(=O)N4CCN(c5cc(Cl)ccc5C)CC4)CC3)cc2CC1C (configuration not stated)	0	10.3µM	0	9.2µM	0
CC(C)NC(=O)c1cccc2c(-c3ccc(F)c(F)c3)coc12	0	?	0	21µM	0
O=C(NCCO)/C(=C\c1ccc([N+](=O)[O-])o1)NC(=O)c1ccccc1	0	?	0	29µM	0
CCC(=O)c1c[nH]c(C(=O)NCc2ccccc2OC)c1	0	?	0	0	0
CCN(CC)CCn1c(-c2ccccc2)csc1=Nc1ccccc1	-	?	-	16µM	-
O=C(CSc1cccc[n+]1[O-])c1cccs1	0	?	0	4.11µM	0
CC(=O)c1cccc(NC(=O)c2cccc3c(-c4cccc(C(N)=O)c4)coc23)c1	0	9.2µM	0	12µM	?
Cc1cc(C)nc(/N=C(\N)N(Cc2ccccc2)Cc2ccccc2)n1	0	?	-72	?	?
CCOC(=O)c1c(C)oc2ccc(N(C(=O)c3ccncc3)S(=O)(=O)c3ccc(F)cc3C)cc12	-	?	-	23.1µM	-
C=C1c2cc3c(cc2NC(=S)N1Cc1ccccc1)OCO3	0	16µM	-	?	0
CN(C)S(=O)(=O)N1CCN(CC(O)COc2ccc(-c3ccccc3)cc2)CC1 (configuration not stated)	0	21µM	?	12µM	0
COc1ccc2c(c1)NC(=O)CC(c1ccccc1)=N2	0	0	0	?	0

Bioassay records from PubChem.
